Rows were chosen to be rich in hits. Some 3.3% of all compounds tested hit in one or more screens of this group.
GAA850 FXN act = increases GAA850 frataxin promoter reporter activity; HEK293 lucGAA850 FXN promoter luciferase reporter, 24 h; percent of 10 µM SAHA response; activation, % at 6 µM; hit rate 0.56% among 360,000; AID 540364;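 active = activation above the average of all compounds screened plus 3 SD, cutoff fixed separately per campaign, cut at about 7.5% in these data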
MITF TRPM1 HTS = increases MITF-driven TRPM1 promoter luciferase signal; SK-MEL-5 TRPM1-promoter luciferase, 24 h; % of positive control, neutral wells = 0; activation, % at 12.5 µM; hit rate 0.75% among 300,000; AID 588334;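 active = mean activation of at least 80% with every replicate also reaching 80%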
Wnt bcat act = Wnt/beta-catenin pathway activation. hit rate 1.2% among 300,000. Wnt/beta-catenin reporter cell assay, activator, plate reader. activation, % at 9.35 µM; in the data active = activation above about 30%, passing the limit was not always enough
C2C12 statin = suppression of simvastatin myotoxicity; C2C12 myotubes + simvastatin, ATP luminescence, 48 h; scaled: DMSO 0, geranylgeraniol control 100; rescue of ATP level, % at 7.49 µM; hit rate 0.78% among 330,000;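 active = mean ATP rescue above about 67%, or every replicate alone reaching that limit, limit read from the data, passing the limit was not always enough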;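 note: myotubes were challenged with 10 µM simvastatin during compound exposure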
esBAF inh = SWI/SNF esBAF complex inhibition; mouse ES cells, Bmi1-luciferase knock-in reporter, 24 h; 100% = twice the neutral-well signal; reporter increase, % at 12.5 µM; hit rate 2% among 350,000; AID 602393; in the data active = activation above about 40%;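 note: a rise in the Bmi1 reporter signal indicates esBAF inhibition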
GAA30 counter = GAA30 FXN promoter activation counter-screen; shares compounds with GAA850 FXN act; HEK293 lucGAA30 FXN promoter luciferase, 24 h; DMSO = 0%, 5 µM ipriflavone = 100%; activation, % at 6 µM; hit rate 66% among 1,900; AID 588350;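 active = mean activation above the mean of solvent-only control wells plus 3 SD, cut at about 22% in these data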;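 note: counterscreen of GAA850 promoter hits where activity marks nonselective or luminescence artifacts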
FXN GAA850 conf = GAA850 FXN promoter activation confirmation; HEK293 lucGAA850 FXN promoter luciferase reporter, 24 h; 100% = activation by SAHA; AID 588351; hit rate 86% among 1,900; shares compounds with GAA850 FXN act; activation, % at 6 µM;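 active = mean activation above a set limit taken from the primary screen, cut at about 8% in these data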
Large screens that a line does not name were inactive (follow-up assays come after a bar, where shown).

COc1ccc(Cl)cc1NC(=S)NCc1ccccn1	none (no result: C2C12 statin, esBAF inh)
C[C@@H]1CN([C@@H](C)CO)C(=O)c2cc(NS(=O)(=O)c3ccc(Cl)cc3)ccc2O[C@@H](C)CCCCO[C@H]1CN(C)S(=O)(=O)c1cccs1	none (no result: GAA850 FXN act, MITF TRPM1 HTS, Wnt bcat act, C2C12 statin)
CO[C@@H]1CC[C@@H]2CCN(C)C(=O)C[C@@H](c3ccccc3)CN(C)C(=O)c3cc(C#N)ccc3OC[C@@H]1O2	none (no result: GAA850 FXN act, MITF TRPM1 HTS, Wnt bcat act)
Cc1ccc(/C=N/NC(=O)C(C)Oc2ccccc2[N+](=O)[O-])s1 (stereo not given)	GAA850 FXN act 11 (no result: C2C12 statin, esBAF inh) | GAA30 counter 26 | FXN GAA850 conf inactive
Cc1ccc(N(C(=O)c2nsc(Cl)c2Cl)C(C(=O)NC2CCCC2)c2ccc(O)cc2)cc1C (stereo not given)	GAA850 FXN act 9.5 (no result: C2C12 statin, esBAF inh) | GAA30 counter 34 | FXN GAA850 conf 14
CN(C)Cc1ccc(-c2nc3cccc4c3n2CCNC4=O)cc1	GAA850 FXN act 7.8 | GAA30 counter 25.3 | FXN GAA850 conf 49.8
COc1ccc(CCNC2=C(Cl)C(=O)N(CCc3ccccc3)C2=O)cc1OC	none (no result: C2C12 statin, esBAF inh)
Cc1noc(C)c1S(=O)(=O)Nc1ccc2c(c1)C(=O)N([C@@H](C)CO)C[C@H](C)[C@@H](CN(C)S(=O)(=O)c1ccccc1)OCCCC[C@@H](C)O2	none (no result: GAA850 FXN act, MITF TRPM1 HTS, Wnt bcat act, C2C12 statin)
CN(C)CCNC(=O)c1cccc2nc3cccc(F)c3nc12	GAA850 FXN act 25 (no result: C2C12 statin, esBAF inh) | GAA30 counter inactive | FXN GAA850 conf 142
CCCCOC(=O)c1ccc(NC(=O)c2cnccn2)cc1	none (no result: Wnt bcat act)
CC(C)(C)N1C(=O)[C@H]2[C@@H](c3ccc(Br)cc3)N3C(=O)N(c4cccc(Br)c4)C(=O)[C@@]3(Cc3ccccc3)[C@H]2C1=O	GAA850 FXN act 14.7 (no result: Wnt bcat act) | GAA30 counter inactive | FXN GAA850 conf 11.2
O=C(CSC(=S)N1CCSCC1)c1ccc(Cl)cc1	GAA850 FXN act 9.8, MITF TRPM1 HTS 82 (no result: C2C12 statin, esBAF inh) | GAA30 counter 114 | FXN GAA850 conf 42
S=c1nc2ccccc2c2nc(-c3ccccc3Br)[nH]n12	none
COc1cccc(C(=O)Oc2ccccc2/C=C\C(=O)c2cc3ccccc3o2)c1	GAA850 FXN act 7.8, Wnt bcat act 152.3 (no result: C2C12 statin, esBAF inh) | GAA30 counter 95.2 | FXN GAA850 conf 45.3
CCc1ccc(C(=O)Cn2ncc(Cl)c(Cl)c2=O)cc1	GAA850 FXN act 8.5 (no result: Wnt bcat act) | GAA30 counter inactive | FXN GAA850 conf 15
CC(C)CC#Cc1cnc2c(c1)C(=O)N([C@@H](C)CO)C[C@@H](C)[C@H](CN(C)Cc1ccccc1F)O2	none (no result: GAA850 FXN act, MITF TRPM1 HTS, Wnt bcat act)
COc1cc(NC(=S)NC(=O)C(C)C)ccc1NC(=O)c1cc2ccccc2o1	none
COC(=O)Nc1sc2c(c1C(N)=O)CCC(C)C2 (stereo not given)	none (no result: C2C12 statin, esBAF inh)
Cc1c(-c2nc(N)nc(Nc3ccc(F)cc3)n2)oc2ccccc12	GAA850 FXN act 9.8, esBAF inh 61.5 (no result: C2C12 statin) | GAA30 counter 89.4 | FXN GAA850 conf 37.7
COc1ccc(-n2c(=S)[nH]c3cc(C(=O)Nc4ccc(OC)c(OC)c4)ccc3c2=O)cc1	GAA850 FXN act 11.2 (no result: Wnt bcat act, C2C12 statin, esBAF inh) | GAA30 counter inactive | FXN GAA850 conf inactive
OC1CCN(C(c2ccc3ncccc3c2)c2nnnn2C2CCCCC2)CC1 (stereo not given)	GAA850 FXN act 7.8 | GAA30 counter inactive | FXN GAA850 conf inactive
CO[C@@H]1CN(C)C(=O)c2ccc(NC(=O)c3cc(C)on3)cc2OC[C@@H](C)N(C)C[C@@H]1C	none (no result: GAA850 FXN act, MITF TRPM1 HTS, Wnt bcat act)
COc1ccccc1C(=O)NCCC(=O)NCCC12CC3CC(CC(C3)C1)C2	GAA850 FXN act 8.1 | GAA30 counter inactive | FXN GAA850 conf 13.9
C[C@H](CO)N1C[C@H](C)[C@H](CN(C)CC2CCCCC2)Oc2ccc(NC(=O)Nc3cccc4ccccc34)cc2C1=O	none (no result: GAA850 FXN act, MITF TRPM1 HTS, Wnt bcat act)
O=C(NCc1ccco1)c1ccc(Cn2c(=O)c3ccccc3n(Cc3cccc(Cl)c3)c2=O)cc1	GAA850 FXN act 11 (no result: Wnt bcat act) | GAA30 counter inactive | FXN GAA850 conf inactive
Cc1ccc(S(=O)(=O)Cn2nnnc2C(C(C)C)N2CCc3ccccc3C2)cc1 (stereo not given)	GAA850 FXN act 10 (no result: Wnt bcat act) | GAA30 counter inactive | FXN GAA850 conf 7.7
